The record followed here is PubChem BioAssay.

Test [1] deals with Plasmodium falciparum Sir2 (PF13_0152, Sir2A). Briefly: pfSir2 binders on small-molecule microarrays, primary screen, biochemical, small-molecule microarray, 635 nm fluorescence (AID 1098).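 Further: score merges spot fluorescence intensity with its signal-to-noise ratio.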 Particulars: small-molecule microarray binding, fluorescence 635 nm; higher = more signal.
Test [2] can be described thus: small-molecule microarray binders of probe aDKK1, primary screen, biochemical, biotinylated probe, 635/667 nm fluorescence (AID 1099).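 Further: score merges 667nm spot fluorescence with signal to noise across triplicate slides; reference of the scale not given here.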 Particulars: higher = more signal.
Test [3] can be described thus: small-molecule microarray binders of probe aCHRDL2, primary screen, biochemical, biotinylated probe, 635/667 nm fluorescence (AID 1100). Particulars: higher = more signal.
Test [4] is described as follows: splicing luciferase reporter signal modulators, primary screen, spliceosome inhibition project, cell-based, HEK293, splice +/- reporter (AID 1101).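 Further: HEK293 cells carrying a splicing-competent luciferase reporter gene; test concentration not given here.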 Particulars: luminescence, 24 h, higher = more signal, called active from +8 up or from −8 down.
Test [5] addresses Fibroblast growth factor 10 (Homo sapiens) (UniProt O15520). Briefly: FGF10 binders on small-molecule microarrays, primary screen, biochemical, small-molecule microarray, 635 nm fluorescence (AID 1102). The note with it: FGF10 binding, fluorescence 635 nm, higher = more signal.
In test [6] the test system is glycogen synthase kinase-3 (GSK3A per assay name; protocol says GSK3B). Briefly: GSK3 binders on small-molecule microarrays, primary screen, biochemical, small-molecule microarray, 635 nm fluorescence, GSK3A (AID 1103). Further: the record names both GSK3A and GSK3B. The note with it: small-molecule microarray binding, fluorescence 635 nm; higher = more signal.
For test [7], the target named is Epidermal growth factor receptor (Homo sapiens) (UniProt P00533). Briefly: EGFR binders on small-molecule microarrays, primary screen, biochemical, small-molecule microarray, 635 nm fluorescence (AID 1104).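 Further: score merges 667 nm emission intensity with spot signal to noise over triplicate slides.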 Particulars: EGFR binding, higher = more signal.
Chain of Epidermal growth factor receptor (Homo sapiens) (P00533 whole entry, looked up): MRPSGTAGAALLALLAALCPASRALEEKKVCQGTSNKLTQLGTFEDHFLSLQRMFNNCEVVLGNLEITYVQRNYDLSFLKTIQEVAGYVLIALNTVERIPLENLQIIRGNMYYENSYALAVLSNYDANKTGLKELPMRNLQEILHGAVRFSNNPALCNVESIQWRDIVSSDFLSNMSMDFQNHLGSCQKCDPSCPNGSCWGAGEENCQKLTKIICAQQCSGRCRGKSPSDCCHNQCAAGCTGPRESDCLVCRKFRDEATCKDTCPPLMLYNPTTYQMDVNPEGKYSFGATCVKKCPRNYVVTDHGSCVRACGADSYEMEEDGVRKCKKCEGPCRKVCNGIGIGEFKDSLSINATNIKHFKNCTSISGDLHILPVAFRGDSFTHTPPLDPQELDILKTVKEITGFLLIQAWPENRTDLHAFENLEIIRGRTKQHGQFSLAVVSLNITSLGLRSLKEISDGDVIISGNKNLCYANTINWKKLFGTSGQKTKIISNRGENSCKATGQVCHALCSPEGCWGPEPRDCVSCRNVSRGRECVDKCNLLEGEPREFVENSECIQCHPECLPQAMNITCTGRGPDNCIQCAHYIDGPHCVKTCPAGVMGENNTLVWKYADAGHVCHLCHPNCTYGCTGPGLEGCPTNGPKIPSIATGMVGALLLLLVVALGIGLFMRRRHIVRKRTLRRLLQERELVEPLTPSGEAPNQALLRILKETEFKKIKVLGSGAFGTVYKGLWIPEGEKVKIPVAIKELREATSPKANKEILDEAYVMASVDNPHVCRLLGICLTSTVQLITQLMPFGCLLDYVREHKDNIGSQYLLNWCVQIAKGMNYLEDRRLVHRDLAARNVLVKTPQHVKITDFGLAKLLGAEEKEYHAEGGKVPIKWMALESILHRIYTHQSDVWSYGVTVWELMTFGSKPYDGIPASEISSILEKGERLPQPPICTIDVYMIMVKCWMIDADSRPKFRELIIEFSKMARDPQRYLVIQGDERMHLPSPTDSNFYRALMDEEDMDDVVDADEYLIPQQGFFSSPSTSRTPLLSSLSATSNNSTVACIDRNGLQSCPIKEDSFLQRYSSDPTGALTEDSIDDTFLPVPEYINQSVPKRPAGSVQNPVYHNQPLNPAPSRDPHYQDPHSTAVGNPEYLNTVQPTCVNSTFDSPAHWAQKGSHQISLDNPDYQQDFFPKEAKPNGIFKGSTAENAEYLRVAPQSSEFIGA
Test [8] has as its target Follistatin-related protein 3 (Homo sapiens) (UniProt O95633). Briefly: FSTL3 binders on small-molecule microarrays, primary screen, biochemical, small-molecule microarray, 635 nm fluorescence (AID 1105).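 Further: score merges emission near 667 nm and signal to noise per printed spot across three slides.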 Particulars: FSTL3 binding, higher = more signal.
The target of test [9] is Dickkopf-related protein 1 (Homo sapiens) (UniProt O94907). Briefly: DKK1 binders on small-molecule microarrays, primary screen, biochemical, small-molecule microarray, 635 nm fluorescence scan (AID 1106).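 Further: score merges emission near 667 nm with signal to noise over three replicate slides.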 The note with it: DKK1 binding, higher = more signal.
Chain of Dickkopf-related protein 1 (Homo sapiens) (O94907 whole entry, looked up): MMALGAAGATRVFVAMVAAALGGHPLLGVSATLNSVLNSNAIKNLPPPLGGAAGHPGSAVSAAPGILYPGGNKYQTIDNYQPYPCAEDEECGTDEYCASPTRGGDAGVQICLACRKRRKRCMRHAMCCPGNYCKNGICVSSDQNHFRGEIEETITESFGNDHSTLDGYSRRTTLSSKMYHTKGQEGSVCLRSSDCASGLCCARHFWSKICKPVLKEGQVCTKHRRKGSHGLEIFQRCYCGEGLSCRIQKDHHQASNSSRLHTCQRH
In test [10] the test system is Inhibin beta A chain (activin A). Briefly: INHBA (activin A) binders on microarrays, primary screen, biochemical, small-molecule microarray, 635 nm fluorescence scan (AID 1107).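 Further: mouse activin A protein probed at 4.33 µg/mL on printed slides; score merges bound-protein fluorescence near 667 nm with spot signal-to-noise.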 The note with it: small-molecule microarray binding, higher = more signal.

The source made the active and inactive calls.

Chain of Follistatin-related protein 3 (Homo sapiens) (O95633 whole entry, looked up): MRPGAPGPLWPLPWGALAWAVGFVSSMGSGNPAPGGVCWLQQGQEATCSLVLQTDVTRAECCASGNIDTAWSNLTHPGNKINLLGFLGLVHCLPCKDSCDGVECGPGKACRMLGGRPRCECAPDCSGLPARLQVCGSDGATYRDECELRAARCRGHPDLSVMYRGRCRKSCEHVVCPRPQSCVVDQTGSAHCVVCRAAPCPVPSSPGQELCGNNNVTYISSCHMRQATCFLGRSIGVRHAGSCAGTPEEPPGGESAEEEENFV
Chain of Fibroblast growth factor 10 (Homo sapiens) (O15520 whole entry, looked up): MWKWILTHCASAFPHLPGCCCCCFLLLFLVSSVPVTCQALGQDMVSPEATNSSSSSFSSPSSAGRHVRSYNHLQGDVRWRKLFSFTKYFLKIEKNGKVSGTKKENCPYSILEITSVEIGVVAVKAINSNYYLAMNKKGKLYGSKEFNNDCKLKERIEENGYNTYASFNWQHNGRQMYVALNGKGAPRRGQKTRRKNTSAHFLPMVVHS

On to `COC(=O)[C@@]1(Cc2ccc(OC)cc2)[C@H]2c3cc(C(=O)N4CCCC4)n(CCc4c[nH]c5ccc(O)cc45)c3C[C@H]2CN1C(=O)c1ccccc1`, for which the composite z-score in test [1] came to 1.29; in test [2] it was 1.24; in test [3], 1.2; in test [5] it was 1.06; in [6] it was 0.778; in test [7], 0.309. For the same molecule, the composite z-score is 1.13 in [8], -0.32 in [9] and 1.51 in [10]. In addition, the z-score in [4] was 0.129 (inactive).

In the case of `O=C(NCCN1CCOCC1)[C@@H]1c2ccccc2C(=O)N(C2Cc3ccccc3C2)[C@H]1c1ccc(CO)cc1`, the composite z-score in [1] is 0.909; in [2] it was 0.0974; in test [3], 0.852; in [5] it was -0.223; in test [6], 1.05; in test [7], -0.812. For the same molecule, the figures for the composite z-score in test [8], in test [9] and in test [10] were -0.414, -0.666 and -0.363, respectively. The z-score in [4] is -1.38 (inactive).

Turning to `CCOC(=O)C[C@H]1[C@H](OC(=O)c2ccc(C(=O)c3ccccc3)cc2)[C@@H](NC(=O)CC(C)C)c2cc(OCCCO)ccc2N1C(=O)c1ccccc1`, the composite z-score is 0.449 in test [1]; -0.0013 in [2]; -0.345 in [3]; 0.515 in test [5]; 0.972 in [6]; 0.141 in test [7]. Moreover, the composite z-score in test [8] worked out at 1.17; in test [9] it was 0.95; in test [10] it was 0.158. Moreover, the z-score in test [4] is -0.958 (inactive).

On to `CCOC(=O)C[C@H]1[C@H](OC(=O)c2ccc(C(=O)c3ccccc3)cc2)[C@@H](NC(=O)c2ccc3ccccc3n2)c2cc(OCCCO)ccc2N1C(=O)Cc1ccc(OC)cc1`, for which the composite z-score in test [1] is -0.318; in test [2], 0.57; in test [3], -0.385; in test [5], 0.0466; in test [6] it was 0.354; in test [7], 0.196. The composite z-score in test [8] is 0.346; in test [9], 0.239; in [10] it was 0.188. The z-score in [4] was 0.187 (inactive).

For the molecule `CC(C)(C)OC(=O)COc1cccc(C(=O)CCN2CCOCC2)c1`, the composite z-score in test [1] was 0.213; in test [2] it was 0.684; in test [3] it was 0.929; in [5] it was -0.189; in test [6], 0.136; in test [7], -0.67. The composite z-score in test [8] was -0.272; in test [9] it was -0.285; in test [10], 1.54. Moreover, the z-score in test [4] is 0.849 (inactive).

On to `COC(=O)[C@@]1(Cc2ccc(OC)cc2)[C@H]2c3cc(C(=O)N(C)C)n(Cc4ccc(OC(F)(F)F)cc4)c3C[C@H]2CN1C(=O)c1ccccc1`, for which the composite z-score in test [1] is 0.518; in [2], 0.34; in test [3] it was 1.15; in test [5], -0.19; in test [6] it was -0.448; in [7] it was -0.274. Further, the composite z-score was -0.558 in test [8], -0.995 in test [9] and 0.771 in test [10]. For the same molecule, the z-score in test [4] is 1.32 (inactive).

`COCCOC(=O)N1C(=O)[C@@]2(c3cc(C#CC4=CCCCC4)ccc31)[C@H](C(=O)Nc1nc3ccccc3s1)[C@H]1C(=O)O[C@H](c3ccccc3)[C@H](c3ccccc3)N1[C@@H]2c1ccc(O)cc1`: the composite z-score in test [1] was 0.61; in test [2], 0.157; in [3], -0.0764; in [5], 0.669; in [6], 1.28; in test [7], 0.635. Also, the composite z-score in [8] was found to be 0.918; in [9] it was 1.11; in test [10], 0.872. Further, the z-score in [4] was 0.111 (inactive).

For the molecule `CC(C)[Si](C#CCCCC#N)(O[C@H](c1ccccc1)c1cn(Cc2ccccc2)nn1)C(C)C`, the composite z-score in [1] was 0.562; in [2], -0.17; in [3], -0.65; in [5] it was 1.01; in test [6] it was 1.15; in [7], 0.494. For the same molecule, the composite z-score in test [8] came out at 1.21; in test [9], 0.869; in [10] it was 0.105. In test [4], the z-score was -1.08 (inactive).

As to `COc1cc(NN2C(C(O)c3ccco3)C=CC3C(=O)N(C)C(=O)C32)cc(OC)c1OC` (stereo not given), the composite z-score is 1.5 in [1]; 0.88 in test [2]; 0.469 in test [3]; 0.138 in [5]; 1.1 in test [6]; -0.169 in test [7]. For the same molecule, the composite z-score came to 0.0253 in test [8], 0.216 in test [9] and 0.752 in test [10]. Besides, the z-score in test [4] is 0.579 (inactive).

For the molecule `NC(=O)NCC#Cc1ccc2c(c1)[C@]1(C(=O)N2)[C@H](c2ccccc2OCCO)N2[C@H](c3ccccc3)[C@H](c3ccccc3)OC(=O)[C@H]2[C@@H]1C(=O)NC[C@H](O)c1ccccc1`, the composite z-score is 0.342 in test [1]; -0.224 in test [2]; 0.699 in test [3]; -0.491 in test [5]; -0.659 in [6]; -0.895 in [7]. Besides, the figures for the composite z-score in [8], in test [9] and in test [10] were -0.355, -0.548 and 0.472, respectively. Further, the z-score in [4] is -1.14 (inactive).

For `COc1ccc(CCNC(=O)[C@@]2(c3ccc([N+](=O)[O-])cc3)CC(=O)N(C3CCCCC3)[C@@H]2c2ccc(CO)cc2)cc1`, the composite z-score in test [1] was 0.54; in test [2], 0.701; in test [3], 0.806; in test [5] it was 0.525; in test [6], 1; in test [7], -0.155. Further, the composite z-score in test [8] stood at 0.211; in [9], 0.214; in test [10], 0.249. The z-score in [4] was -0.134 (inactive).

As for `CCCCN1CC=CC23O[C@@H]4/C=C\CCCOC(=O)C4[C@H]2C(=O)N(CCO)[C@@H]3C1=O` (stereo not given in full), the composite z-score was 1.77 in test [1]; -0.356 in test [2]; 0.644 in [3]; -1.29 in test [5]; -0.782 in [6]; -1.26 in test [7]. Also, the composite z-score in test [8] is -1.38; in test [9], -1.58; in [10], -0.677. Moreover, the z-score in [4] is -0.817 (inactive).

On to `CCCC=C(CCC)[C@@H](NP(=O)(c1ccccc1)c1ccccc1)c1ccc(-c2ccccc2)cc1`, for which the composite z-score came to 0.517 in test [1]; 0.719 in [2]; 0.581 in [3]; 1.11 in [5]; 1.27 in [6]; 0.183 in test [7]. Also, the composite z-score is 1.18 in test [8], -0.0014 in [9] and 0.479 in [10]. Moreover, in test [4], the z-score was -2.98 (inactive).

Regarding `COc1ccc([Si](C)(C)[C@@H]2[C@@H](CCO)O[C@]3(C(=O)N(Cc4ccccc4)c4ccc(N5CCOC5=O)cc43)[C@H]2C)cc1`, the composite z-score in test [1] was 1.54; in test [2] it was 0.0274; in test [3] it was -0.0546; in test [5], 0.24; in [6] it was 0.624; in test [7], 0.254. Also, the composite z-score stood at 0.637 in test [8], 0.406 in test [9] and 0.729 in [10]. The z-score in test [4] is -1.64 (inactive).

With `CC(C)NC(=O)[C@@]1(c2ccc([N+](=O)[O-])cc2)CC(=O)N(C2CCCCC2)[C@@H]1c1ccc(CO)cc1`, the composite z-score is 1.49 in [1]; -0.723 in test [2]; 0.0339 in test [3]; 1.23 in test [5]; 0.645 in test [6]; 0.0344 in test [7]. The composite z-score in test [8] is 1.04; in test [9] it was 0.214; in [10], -0.0249. The z-score in test [4] is 0.458 (inactive).

With `C=CC[C@]1(C(=O)N2CCCCC2)N=C(c2ccc(OCCCO)cc2)O[C@H]1c1ccccc1CN=[N+]=[N-]`, the composite z-score in test [1] was found to be 1.21; in test [2], 0.258; in test [3], 0.622; in [5], 1.21; in [6], 1.31; in [7] it was 0.128. The composite z-score in test [8] worked out at 0.922; in test [9] it was 0.263; in test [10], 0.851. For the same molecule, the z-score in test [4] is -0.234 (inactive).

On to `CCCNC(=O)[C@@]1(C)c2ccccc2C(=O)N(c2ccc(C)cn2)[C@H]1c1ccc(CO)cc1`, for which the composite z-score in [1] is 0.732; in [2], -0.103; in test [3], 0.649; in test [5], -0.779; in test [6] it was -0.158; in [7], -0.473. Further, the composite z-score was -0.223 in test [8], -0.126 in test [9] and 0.948 in test [10]. For the same molecule, in test [4], the z-score was 0.756 (inactive).
